Outcome and AC50 data for six compounds are collected here from PubChem BioAssay (EPA / NIEHS).

Assay [1] deals with Nuclear respiratory factor 1 (Homo sapiens) (UniProt Q16656). Kind of assay: ATG_NRF1_CIS: Attagene CIS-FACTORIAL HepG2 Assay for human Nuclear Respiratory Factor 1 (NRF1) Orphan Gene (AID 2282987). Particulars: HepG2 NRF1 cis-element reporter, Attagene multiplex; actives raise or lower the signal. An outline of the steps: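 HepG2 cells transiently transfected with multiple reporter transcription units under cis-regulatory promoter control, so endogenous transcription-factor activity is read. After 24 h compound exposure, reporter mRNA quantified by RT-PCR, fluorescent labelling, HpaI digestion and capillary electrophoresis; bidirectional fitting versus DMSO.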
Chain of Nuclear respiratory factor 1 (Homo sapiens) (Q16656 whole entry, looked up): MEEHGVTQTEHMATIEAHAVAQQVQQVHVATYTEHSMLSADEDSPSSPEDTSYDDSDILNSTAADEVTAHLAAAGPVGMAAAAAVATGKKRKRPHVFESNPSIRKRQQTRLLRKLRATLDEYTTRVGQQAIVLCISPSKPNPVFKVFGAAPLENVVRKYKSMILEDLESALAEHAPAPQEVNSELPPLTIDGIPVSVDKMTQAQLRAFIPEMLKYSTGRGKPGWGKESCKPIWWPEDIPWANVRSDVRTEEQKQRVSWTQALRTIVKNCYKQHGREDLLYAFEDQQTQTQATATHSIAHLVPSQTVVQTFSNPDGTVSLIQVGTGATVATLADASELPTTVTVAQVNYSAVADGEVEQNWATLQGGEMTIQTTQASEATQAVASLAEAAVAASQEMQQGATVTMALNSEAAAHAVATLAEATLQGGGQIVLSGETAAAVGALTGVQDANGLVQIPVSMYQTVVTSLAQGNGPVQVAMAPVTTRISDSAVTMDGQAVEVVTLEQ

The target of assay [2] is Myc proto-oncogene protein (Homo sapiens) (UniProt P01106). Kind of assay: ATG_Myc_CIS: Attagene CIS-FACTORIAL HepG2 Assay for human Myelocytomatosis (Myc) Proto-Oncogene Transcription Factor (AID 2282990). The following applies: HepG2, Attagene cis-reporter transcription factor activity; actives raise or lower the signal. The essentials: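 Multiplexed cis-reporter transcription in HepG2 cells after 24 h chemical treatment. Reporter mRNA measured by RT-PCR and capillary electrophoresis fluorescence; activity fitted bidirectionally against DMSO control.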
Chain of Myc proto-oncogene protein (Homo sapiens) (P01106 whole entry, looked up): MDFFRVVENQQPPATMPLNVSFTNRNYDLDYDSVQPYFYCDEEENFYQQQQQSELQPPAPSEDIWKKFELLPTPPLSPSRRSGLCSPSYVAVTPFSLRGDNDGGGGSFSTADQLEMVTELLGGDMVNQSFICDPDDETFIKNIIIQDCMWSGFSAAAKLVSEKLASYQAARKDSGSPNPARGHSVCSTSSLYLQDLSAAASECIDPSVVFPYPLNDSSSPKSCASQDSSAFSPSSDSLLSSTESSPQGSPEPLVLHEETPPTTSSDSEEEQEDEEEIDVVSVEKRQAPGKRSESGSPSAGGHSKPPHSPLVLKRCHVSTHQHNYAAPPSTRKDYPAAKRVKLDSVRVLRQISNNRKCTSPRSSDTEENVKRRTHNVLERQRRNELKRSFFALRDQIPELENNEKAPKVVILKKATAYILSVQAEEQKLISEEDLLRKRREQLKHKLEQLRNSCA

Assay [3] can be described thus: ATG_NF_kB_CIS: Attagene CIS-FACTORIAL HepG2 Assay for human Nuclear Factor Kappa B (NF-kB) (AID 2282991). The following applies: HepG2 Attagene cis-factorial NF-kB reporter mRNA; actives raise or lower the signal. An outline of the steps: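 HepG2 cells transiently transfected with multiplexed cis-element reporter units measuring endogenous transcription factor activity; reporter mRNA read 24 h after dosing by RT-PCR, fluorescent labelling, HpaI digestion and capillary electrophoresis. Bidirectional fit against DMSO baseline.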

Assay [4] is described as follows: ATG_NRF2_ARE_CIS: Attagene CIS-FACTORIAL HepG2 Assay for human Nuclear Factor Erythroid 2 Related Factor 2 (NFR2) response to Antioxidant Response Elements (ARE) (AID 2282992). Particulars: HepG2 Attagene ARE/NRF2 reporter, transcription factor activity; actives raise or lower the signal. An outline of the steps: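 Endogenous transcription factor activity read out as reporter transcript levels (RT-PCR plus capillary electrophoresis, fluorescence) in transiently transfected HepG2 cells. Measured at 24 h after dosing; gain or loss of signal fitted versus DMSO.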

A short description of assay [5]: ATG_Oct_MLP_CIS: Attagene CIS-FACTORIAL HepG2 Assay for human Octamer-Binding Transcription Factor (Oct) (AID 2282993). The following applies: HepG2 Attagene cis-factorial Oct reporter, mRNA; actives raise or lower the signal. The essentials:
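HepG2 cells transiently transfected with cis-element-driven reporter transcription units (endogenous TF activity); 24 h compound exposure. Reporter mRNA quantified by RT-PCR, 6-FAM labelling, HpaI digestion and capillary electrophoresis; bidirectional fit versus DMSO baseline.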

The target of assay [6] is Cellular tumor antigen p53 (Homo sapiens) (UniProt P04637). As to the kind of experiment: ATG_p53_CIS: Attagene CIS-FACTORIAL HepG2 Assay for human p53 Transcription Factor (AID 2282994). Particulars: HepG2 p53 cis-element reporter, Attagene mRNA; actives raise or lower the signal. An outline of the steps: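 Endogenous p53 activity read in transiently transfected HepG2 from a cis-element-driven reporter transcript after 24 h exposure. RNA reverse-transcribed, PCR-amplified, fluorescently labelled and sized by capillary electrophoresis; gain or loss fitted against DMSO baseline.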
Chain of Cellular tumor antigen p53 (Homo sapiens) (P04637 whole entry, looked up): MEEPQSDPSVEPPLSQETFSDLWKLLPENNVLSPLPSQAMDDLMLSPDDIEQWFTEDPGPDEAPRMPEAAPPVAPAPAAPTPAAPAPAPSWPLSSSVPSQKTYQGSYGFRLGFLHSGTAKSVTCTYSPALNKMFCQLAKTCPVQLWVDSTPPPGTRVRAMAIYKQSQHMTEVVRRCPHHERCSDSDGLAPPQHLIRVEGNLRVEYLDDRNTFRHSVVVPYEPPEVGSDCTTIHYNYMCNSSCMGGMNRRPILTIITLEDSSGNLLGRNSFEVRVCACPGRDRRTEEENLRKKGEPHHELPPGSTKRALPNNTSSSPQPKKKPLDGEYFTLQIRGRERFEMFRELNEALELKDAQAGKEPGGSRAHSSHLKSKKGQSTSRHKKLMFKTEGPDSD

The nature of assay [7]: BSK_3C_TissueFactor: BioMAP Diversity Plus: 3C Assay for Tissue Factor Biomarker Activity (AID 2282997). The following applies: BioMAP 3C HUVEC, tissue factor biomarker readout; actives raise or lower the signal. The essentials:
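Readout: Tissue Factor ELISA. Cells: human primary umbilical vein endothelium. Time: 24 h after dosing. Analysis: bidirectional fit, DMSO baseline.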

The nature of assay [8]: BSK_3C_uPAR: BioMAP Diversity Plus: 3C Assay for Urokinase-type plasminogen activator receptor (uPAR) Biomarker Activity (AID 2282998). The following applies: BioMAP 3C HUVEC, uPAR biomarker ELISA; actives raise or lower the signal. The essentials: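 Primary human umbilical vein endothelial cells, 3C system; surface uPAR measured by ELISA 24 h after dosing. Cytotoxicity via SRB total protein in parallel cultures; bidirectional fit against DMSO.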
(In general: In an ELISA, binding on a coated surface is turned into a signal by an enzyme label.)

A short description of assay [9]: BSK_3C_VCAM1: BioMAP Diversity Plus: 3C Assay for Vascular cell adhesion molecule 1 (VCAM1) Biomarker Activity (AID 2282999). Particulars: BioMAP 3C HUVEC, VCAM1 ELISA, cytokine-stimulated; actives raise or lower the signal. The essentials: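 Vascular primary endothelium (human umbilical vein) was exposed to chemicals and assayed 24 h later. VCAM-1 levels came from ELISA, with DMSO serving as baseline for bidirectional fitting.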

Assay [10] addresses human Peroxisome Proliferator-activated Receptor alpha (PPARa), PPARA (gene 5465) (UniProt Q07869). As to the kind of experiment: ATG_PPARa_TRANS: Attagene TRANS-FACTORIAL HepG2 Assay for human Peroxisome Proliferator-activated Receptor alpha (PPARa) (AID 2283001; active = hit-call score of the fitted dose curve at least 0.9, where 1 is the maximum;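 as to AC50: potency for gain of reporter signal over DMSO so agonist or activator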). The essentials:
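Cells (HepG2) are transfected with multiple reporter transcription units, exposed to chemical for 24 h, then total RNA is reverse-transcribed and amplified. Labelled products are quantified by capillary electrophoresis; induction is referenced to DMSO.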

Assay [11] addresses human Peroxisome Proliferator-activated Receptor delta (PPARd), PPARD (gene 5467) (UniProt Q03181). Kind of assay: ATG_PPARd_TRANS: Attagene TRANS-FACTORIAL HepG2 Assay for human Peroxisome Proliferator-activated Receptor delta (PPARd) (AID 2283002; active = hit-call score of the fitted dose curve at least 0.9, where 1 is the maximum). An outline of the steps:
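Multiplexed trans-activation format: HepG2 liver cells expressing exogenous NR-Gal4 chimeras and GAL4-UAS reporters were exposed for 24 h. Reporter mRNA was detected by RT-PCR with capillary electrophoresis fluorescence; activity fitted as gain of signal relative to DMSO.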

Read-out in assay [12]: Intercellular Adhesion Molecule 1 (ICAM1), ICAM1 (gene 3383)
As to the kind of experiment: BSK_3C_ICAM1: BioMAP Diversity Plus: 3C Assay for Intercellular Adhesion Molecule 1 (ICAM1) Biomarker Activity (AID 2283003). Particulars: primary human endothelial cells (HUVEC); actives raise or lower the signal. An outline of the steps: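 Chemicals are dosed onto primary human umbilical vein endothelium (3C system). After 24 h, ICAM-1 is measured by ELISA, and responses are fitted bidirectionally relative to DMSO.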

The target in assay [13] is human Retinoic Acid Receptor beta (RARb), RARB (gene 5915) (UniProt P10826). As to the kind of experiment: ATG_RARb_TRANS: Attagene TRANS-FACTORIAL HepG2 Assay for human Retinoic Acid Receptor beta (AID 2283004; active = hit-call score of the fitted dose curve at least 0.9, where 1 is the maximum). An outline of the steps:
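HepG2 cells transiently transfected with multiplexed GAL4-UAS reporter units expressing chimeric NR–Gal4 fusions; 24 h compound exposure. Reporter mRNA quantified by RT-PCR, 6-FAM labelling, HpaI digestion and capillary electrophoresis; gain-of-signal fitted against DMSO baseline.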

The target of assay [14] is Retinoic acid receptor alpha (Homo sapiens) (UniProt P10276). As to the kind of experiment: ATG_RARa_TRANS: Attagene TRANS-FACTORIAL HepG2 Assay for human Retinoic Acid Receptor alpha (RARa) (AID 2283005; active = hit-call score of the fitted dose curve at least 0.9, where 1 is the maximum). An outline of the steps:
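HepG2 cells transiently transfected with multiple reporter units expressing chimeric RARα-GAL4 fusion, with GAL4-UAS-driven reporters. After 24 h compound exposure, reporter mRNA induction quantified by RT-PCR and capillary electrophoresis with fluorescent labeling; gain-of-signal fitted relative to DMSO control.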

The nature of assay [15]: BSK_3C_Proliferation: Cell Proliferation Assessment in the BioMAP Diversity Plus: 3C Assay (AID 2283006).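 As to AC50: potency may reflect either rise or fall in cell number versus DMSO.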 The following applies: primary human endothelial cells (HUVEC). The essentials: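 Cells (human umbilical vein endothelial, sub-confluent) receive test chemical; after 48 h they are fixed in 10% trichloroacetic acid, stained with 0.1% SRB and read at 560 nm. Activity is referenced to DMSO, fitting increases and decreases.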

Assay [16] has as its target Peroxisome proliferator-activated receptor gamma (Homo sapiens) (UniProt P37231). Kind of assay: ATG_PPARg_TRANS: Attagene TRANS-FACTORIAL HepG2 Assay for human Peroxisome Proliferator-activated Receptor-gamma (PPARg) (AID 2283007; active = hit-call score of the fitted dose curve at least 0.9, where 1 is the maximum). An outline of the steps: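 HepG2 cells transiently transfected with multiplexed GAL4-UAS reporter units and exogenous chimeric NR-Gal4 proteins; reporter mRNA quantified after 24 h compound exposure by RT-PCR, fluorescent labelling, HpaI digestion and capillary electrophoresis; gain-of-signal fitted versus DMSO baseline.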

Assay [17] concerns the target Nuclear receptor subfamily 1 group I member 2 (Homo sapiens) (UniProt O75469). Kind of assay: ATG_PXR_TRANS: Attagene TRANS-FACTORIAL HepG2 Assay for human Pregnane X Receptor (PXR) (AID 2283008; active = hit-call score of the fitted dose curve at least 0.9, where 1 is the maximum). The essentials:
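Transactivation by exogenous PXR–GAL4 fusion measured as reporter transcript induction after 24 h compound treatment of transfected human HepG2 cells. Read-out via RT-PCR and capillary electrophoresis of labelled fragments, fitted upward relative to DMSO.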

Assay [18] is described as follows: BSK_4H_Eotaxin3: BioMAP Diversity Plus: 4H Assay for Eotaxin 3 Biomarker Activity (AID 2283000).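 As to Outcome: CCL26 protein level quantified by ELISA in parallel with SRB cytotoxicity check.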 The following applies: primary human endothelial cells (HUVEC); actives raise or lower the signal. An outline of the steps: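 HUVEC, 24 h post-dose, ELISA for Eotaxin-3/CCL26. Gain or loss of signal fitted bidirectionally vs DMSO baseline.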

Molecules are shown by their SMILES. Values joined by “and” are separate entries in the source; they are usually repeats but may differ in a detail not shown here. Equal values may be shown once. Records with an inconclusive call do not appear. A structure can be active in one record and inactive in another. Active and inactive are the calls of the source. The calls were made as follows, unless noted: active = hit-call score of the fitted dose curve at least 0.9, where 1 is the maximum; inactive = score below 0.9.

Chain of Retinoic acid receptor alpha (Homo sapiens) (P10276 whole entry, looked up, the tested form may be a part): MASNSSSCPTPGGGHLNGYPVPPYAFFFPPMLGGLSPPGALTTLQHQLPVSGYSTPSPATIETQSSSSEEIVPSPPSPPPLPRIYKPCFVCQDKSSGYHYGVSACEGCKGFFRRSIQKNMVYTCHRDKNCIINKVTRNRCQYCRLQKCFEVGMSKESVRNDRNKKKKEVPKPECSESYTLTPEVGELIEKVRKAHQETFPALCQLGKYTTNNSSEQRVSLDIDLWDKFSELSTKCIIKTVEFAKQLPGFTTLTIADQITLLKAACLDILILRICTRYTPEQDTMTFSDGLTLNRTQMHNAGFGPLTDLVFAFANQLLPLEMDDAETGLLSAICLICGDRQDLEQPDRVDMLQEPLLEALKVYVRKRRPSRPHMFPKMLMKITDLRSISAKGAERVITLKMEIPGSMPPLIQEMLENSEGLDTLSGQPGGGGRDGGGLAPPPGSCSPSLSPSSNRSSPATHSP
Chain of human Peroxisome Proliferator-activated Receptor delta (PPARd), PPARD (gene 5467) (Q03181 whole entry, looked up, the tested form may be a part): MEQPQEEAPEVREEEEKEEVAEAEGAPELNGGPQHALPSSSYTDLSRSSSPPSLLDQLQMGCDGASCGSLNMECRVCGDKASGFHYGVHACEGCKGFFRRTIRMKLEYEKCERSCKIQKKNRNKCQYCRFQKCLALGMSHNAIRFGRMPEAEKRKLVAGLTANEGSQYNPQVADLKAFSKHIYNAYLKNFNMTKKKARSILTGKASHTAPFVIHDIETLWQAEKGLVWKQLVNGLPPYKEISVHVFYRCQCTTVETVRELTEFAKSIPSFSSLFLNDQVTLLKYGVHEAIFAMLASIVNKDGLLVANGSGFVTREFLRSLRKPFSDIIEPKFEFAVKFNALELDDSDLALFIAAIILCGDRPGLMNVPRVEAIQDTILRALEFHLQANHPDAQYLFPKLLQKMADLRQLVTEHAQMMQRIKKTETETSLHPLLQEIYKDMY
Chain of Nuclear receptor subfamily 1 group I member 2 (Homo sapiens) (O75469 whole entry, looked up, the tested form may be a part): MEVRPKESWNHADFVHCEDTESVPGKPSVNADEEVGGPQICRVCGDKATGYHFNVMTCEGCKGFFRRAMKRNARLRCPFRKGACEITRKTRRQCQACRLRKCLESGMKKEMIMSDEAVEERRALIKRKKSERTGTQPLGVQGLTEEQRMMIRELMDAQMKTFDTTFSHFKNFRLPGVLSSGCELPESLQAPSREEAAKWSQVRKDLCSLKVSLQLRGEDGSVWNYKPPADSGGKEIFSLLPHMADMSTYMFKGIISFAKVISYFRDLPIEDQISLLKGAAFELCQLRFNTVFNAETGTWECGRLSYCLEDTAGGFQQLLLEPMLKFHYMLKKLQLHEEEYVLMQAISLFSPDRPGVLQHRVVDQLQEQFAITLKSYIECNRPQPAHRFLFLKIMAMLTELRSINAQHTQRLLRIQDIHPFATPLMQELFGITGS
Chain of Peroxisome proliferator-activated receptor gamma (Homo sapiens) (P37231 whole entry, looked up, the tested form may be a part): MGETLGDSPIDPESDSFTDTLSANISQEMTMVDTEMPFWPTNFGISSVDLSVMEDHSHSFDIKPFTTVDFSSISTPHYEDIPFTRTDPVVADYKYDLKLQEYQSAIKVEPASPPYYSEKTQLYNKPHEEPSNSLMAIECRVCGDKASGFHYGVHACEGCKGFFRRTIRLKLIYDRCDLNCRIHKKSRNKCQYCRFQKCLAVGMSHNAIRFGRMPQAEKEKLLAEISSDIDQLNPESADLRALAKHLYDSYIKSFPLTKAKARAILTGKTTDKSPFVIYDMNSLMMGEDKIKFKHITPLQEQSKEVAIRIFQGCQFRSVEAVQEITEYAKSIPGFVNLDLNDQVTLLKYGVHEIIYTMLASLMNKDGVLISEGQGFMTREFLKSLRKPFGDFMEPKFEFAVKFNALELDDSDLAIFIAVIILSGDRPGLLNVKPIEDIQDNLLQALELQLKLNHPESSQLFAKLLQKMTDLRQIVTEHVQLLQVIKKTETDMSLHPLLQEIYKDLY
Chain of human Peroxisome Proliferator-activated Receptor alpha (PPARa), PPARA (gene 5465) (Q07869 whole entry, looked up): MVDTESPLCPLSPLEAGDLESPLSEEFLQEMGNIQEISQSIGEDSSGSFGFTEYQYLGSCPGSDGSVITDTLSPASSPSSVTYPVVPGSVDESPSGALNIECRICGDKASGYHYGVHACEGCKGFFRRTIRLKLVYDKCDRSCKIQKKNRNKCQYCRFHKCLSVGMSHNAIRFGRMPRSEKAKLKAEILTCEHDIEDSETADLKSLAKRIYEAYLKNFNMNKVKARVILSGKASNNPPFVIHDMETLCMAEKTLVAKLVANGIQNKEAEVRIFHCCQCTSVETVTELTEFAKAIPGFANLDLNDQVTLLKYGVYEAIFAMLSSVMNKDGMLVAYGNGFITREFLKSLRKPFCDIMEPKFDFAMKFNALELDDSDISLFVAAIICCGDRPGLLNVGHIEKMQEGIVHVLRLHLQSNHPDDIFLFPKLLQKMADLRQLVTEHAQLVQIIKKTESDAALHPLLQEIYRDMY
Chain of human Retinoic Acid Receptor beta (RARb), RARB (gene 5915) (P10826 whole entry, looked up, the tested form may be a part): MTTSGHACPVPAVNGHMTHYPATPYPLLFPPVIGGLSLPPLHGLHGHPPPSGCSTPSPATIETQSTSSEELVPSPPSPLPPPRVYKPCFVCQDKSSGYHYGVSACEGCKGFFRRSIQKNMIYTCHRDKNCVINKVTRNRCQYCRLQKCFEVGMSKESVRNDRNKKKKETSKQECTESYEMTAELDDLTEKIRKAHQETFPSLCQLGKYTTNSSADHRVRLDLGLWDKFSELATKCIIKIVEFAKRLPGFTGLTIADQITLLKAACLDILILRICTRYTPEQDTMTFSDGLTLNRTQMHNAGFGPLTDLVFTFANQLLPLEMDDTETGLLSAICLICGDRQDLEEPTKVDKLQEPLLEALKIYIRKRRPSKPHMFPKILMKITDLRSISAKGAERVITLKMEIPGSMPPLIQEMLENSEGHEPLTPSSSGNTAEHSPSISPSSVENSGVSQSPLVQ

Regarding `CCCCCCCCc1ccc(O)cc1`, the outcome in assay [1], in assay [2], in assay [3], in assay [4], in assay [5] and in assay [6] was inactive. For the same compound, the result in assay [10], in assay [11], in [13], in [14] and in [17] was inactive. For the same compound, the concentration at half-maximal activity (AC50) was 11.2 µM (active) in assay [4]; 32.2 µM (active) in [7]; 37.2 µM (active) in assay [8]; 31.9 µM (active) in assay [9]; 24.8 µM (active) in assay [10]; 35.6 µM (active) in assay [12]. In addition, the AC50 in assay [15] was 8.43 µM (active); in [16], 22 µM (active); in assay [17] it was 7.55 µM (active).
`O=C(O)CCC(F)(C(F)(F)F)C(F)(F)F`: the outcome in [7], in assay [8], in [9], in assay [18] and in assay [15] was inactive.
As to `Cn1sc(Cl)cc1=O`, the result in assay [1], in assay [2], in [5], in [6], in [8] and in assay [12] was inactive. Further, the AC50 is 139 µM (active) in assay [3]; 135 µM (active) in assay [4]; 16.2 µM (active) in [7]; 36.1 µM (active) in [9]; 13.7 µM (active) in [15].
`CCNc1nc(NC(C)(C)C)nc(SC)n1`: the call in assay [1], in assay [2], in assay [3], in assay [4], in assay [5] and in [6] was inactive. Further, the outcome in [7], in assay [8], in assay [9], in assay [11] and in [15] was inactive. In addition, the AC50 in assay [16] is 29.5 µM (active); in [17], 2.02 µM (active).
Regarding `O=C1C2(Cl)C3(Cl)C4(Cl)C(Cl)(Cl)C5(Cl)C3(Cl)C1(Cl)C5(Cl)C24Cl` (stereo not given), the result in [1], in assay [2], in assay [3], in assay [4], in [5] and in [6] was inactive. Besides, the outcome in [11], in [13], in assay [14], in assay [16] and in assay [17] was inactive. Further, the AC50 in assay [3] is 16.5 µM (active); in [4] it was 6.04 µM (active); in assay [5] it was 16.7 µM (active); in assay [7] it was 7.03 µM (active); in assay [8], 7.28 µM (active); in assay [9], 10.2 µM (active). In addition, the AC50 was 10.4 µM (active) in [18]; 4.9 µM (active) in assay [15]; 2.11 µM (active) and 2.9 µM (active) and 6.2 µM (active) in assay [17].
Regarding `COc1ccccc1OC`, the compound was classed as inactive in [1], in assay [2], in assay [3], in [4], in [5] and in [6]. The compound was classed as inactive in assay [10], in [11], in assay [13], in [16] and in [17].

One may read the AC50 as the concentration giving half of the maximal activity seen.
